Test [1] in a line: signal quenchers or enhancers, Cy5 substrate/SSB – biochemical, NIH Clinical Collection, E. coli SSB, artefact control for HCV NS3 helicase inhibitor project (AID 743268; call rule not given here). The settings on record: Cy5-oligo bound E. coli SSB, fluorescence interference.
The test system of test [2] is Hepatitis C virus NS3 helicase. Kind of test: blockers of NS3h binding to DNA – biochemical, fluorescence polarization, NIH Clinical Collection, primary screen (AID 743270; call rule not given here). The note with it: NS3 helicase binding to Cy5-dT15 DNA, hits give high values, concentration not given here. A general note: Fluorescence polarisation rises when a labelled molecule tumbles more slowly, as on binding a larger partner.

The target of test [3] is Single-stranded DNA-binding protein (Escherichia coli (strain K12)) (UniProt P0AGE0). Nature of the test: SSB-ssDNA binding inhibitors – biochemical, fluorescence polarization, NIH Clinical Collection, counter-screen for HCV NS3 helicase inhibitor project (AID 743271; in the data active means inhibition above about 28%). The note with it: E. coli SSB-DNA binding, hits give high values, concentration not given here.
Test [4] can be described thus: compounds distorting NS3 helicase fluorescence signal – biochemical, NIH Clinical Collection, artefact control for HCV NS3 helicase inhibitor project (AID 743272; call rule not given here;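 further: HCV NS3 helicase with a Cy5 labelled single stranded DNA probe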). The note with it: fluorescence interference counterscreen, HCV NS3 helicase assay; hits give low values. A general note: A counterscreen serves to expose hits that act by an unwanted route or on another target.

Test [5] has as its system Neuropilin-2 / VEGF-C interaction (human). Nature of the test: small molecules blocking Neuropilin-2/VEGF-C interaction – biochemical, microplate binding format, z-score (AID 743281; call rule not given here). The note with it: microplate NRP2/VEGF-C binding assay; hits give low values.
Test [6] is described as follows: modulation of C. elegans fzo-1 (AID 1259413; call rule not given here;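 further: fzo-1 mutant C. elegans worms in liquid wells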). The note with it: C. elegans fzo-1 modulator screen, mean read-out; hits give high values.
Test [7] concerns F380Y. Kind of test: BK channel mutant inhibitors and activators – cell-based, U2OS BacMam, thallium flux, beta subunits, selectivity assay, profiling panel (AID 1259406).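 Further: initial slope of Thallos dye fluorescence rise after thallium is added; log ratio against the mean of 0.3% DMSO vehicle wells on the same plate.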 The settings on record: U2OS BacMam BK variants, at 30 µM.
In test [8] the test system is F380Y/beta1. The description is as above. The settings on record: U2OS BacMam BK variants, at 30 µM.
Test [9] has as its system F380Y/beta2Delta. Described as above. The note with it: U2OS BacMam BK variants, at 30 µM.
The test system of test [10] is F380Y/beta4. The test is described as above. The settings on record: U2OS BacMam BK variants, at 30 µM.
The target in test [11] is Calcium-activated potassium channel subunit alpha-1 (Homo sapiens) + Leucine-rich repeat-containing protein 26 (Homo sapiens) (UniProt Q12791+Q2I0M4). The test is described as above. The note with it: U2OS BacMam BK variants, F380Y/Slo1WT/gamma1, at 30 µM.
In test [12] the test system is R275C. The test is described as above. The settings on record: U2OS BacMam BK variants, at 30 µM.
For test [13], the system named is R275C/beta1. The test is described as above. The settings on record: U2OS BacMam BK variants, at 30 µM.
Test [14] concerns R275C/beta2Delta. Described as above. The note with it: U2OS BacMam BK variants, at 30 µM.
In test [15] the test system is R275C/beta4. The test is described as above. The settings on record: U2OS BacMam BK variants, at 30 µM.
Test [16] has as its system R275C/Slo1WT/beta2. The test is described as above. The note with it: U2OS BacMam BK variants, at 30 µM.
Test [17] is described as follows: compounds altering circadian rhythm period length – cell-based, LOPAC library, luminescence reporter (AID 2774; call rule not given here;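 further: values are relative to mean of DMSO wells on each plate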). The note with it: circadian reporter cells, at 7 µM, actives lie on both sides.
Test [18] deals with Hepatitis C virus NS3 helicase. Nature of the test: blockers of NS3h binding to ssDNA – biochemical, fluorescence polarization, LOPAC1280 library, primary screen (AID 687035; in the data active means inhibition above about 37%). The settings on record: Purified HCV NS3 helicase, Cy5-dT15 ssDNA binding fluorescence polarization; hits give high values; concentration not given here.
Test [19] is described as follows: compounds altering Cy5-DNA-NS3h complex signal – biochemical, LOPAC1280, artefact control for HCV NS3 helicase inhibitor project (AID 687037; call rule not given here). The note with it: Cy5-DNA-NS3h complex fluorescence interference counterscreen.
Test [20] is described as follows: blockers of cellular phospholipid synthesis – cell-based, LOPAC library, screen 4, primary screen (AID 1347384; call rule not given here). The note with it: animal cells, phospholipid biosynthesis inhibition screen; at 10 µM.

SMILES strings stand for the structures. Values joined by “and” are separate entries in the source; they are usually repeats but may differ in a detail not shown here. Equal entries are not always repeated. Values without a mark were called inactive. Active and inactive are the calls of the source.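 How the source made its calls, unless noted: active means thallium flux through the channel raised or lowered by more than 3 SD from vehicle-only wells, actives on both sides; inactive means the rest.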

Chain of Calcium-activated potassium channel subunit alpha-1 (Homo sapiens) + Leucine-rich repeat-containing protein 26 (Homo sapiens) (Q2I0M4 whole entry, looked up, one chain of several): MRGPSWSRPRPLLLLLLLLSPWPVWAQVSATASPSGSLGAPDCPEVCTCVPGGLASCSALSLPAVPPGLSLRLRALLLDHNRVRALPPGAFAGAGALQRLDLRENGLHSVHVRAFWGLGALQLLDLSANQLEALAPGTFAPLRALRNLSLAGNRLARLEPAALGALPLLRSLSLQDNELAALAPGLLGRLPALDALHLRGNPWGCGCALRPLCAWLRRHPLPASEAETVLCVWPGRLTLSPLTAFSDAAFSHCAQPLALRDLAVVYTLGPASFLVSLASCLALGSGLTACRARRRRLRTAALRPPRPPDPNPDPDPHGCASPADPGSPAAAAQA

In general, inhibition refers to the change of the read-out against control, counted positive when it falls. Consider `c1ccc2c3c([nH]c2c1)CNCC3`, for which the fluorescence ratio in test [1] was 0.93; in [4], 0.91. The inhibition in test [2] was 0.66%; in [3] it was 5.12%. Moreover, the z-score in [5] is -0.415. In addition, the mean signal in test [6] was 258. Besides, the log fold change Tl+ flux is -0.00245 in [7]; -0.00595 in [8]; -0.0184 in test [9]; -0.0163 in test [10]; 0.00353 in [11]; 0.0253 in [12]. Further, the log fold change Tl+ flux in test [13] was -0.0273; in [14], -0.0332; in test [15], -0.016; in test [16] it was -0.0345.
For `C=CCN1CC[C@]23c4c5ccc(O)c4O[C@H]2C(=O)CC[C@@]3(O)[C@H]1C5`, the fluorescence ratio in [1] was 0.104 (active); in test [4] it was 1.04. Moreover, the inhibition was -4.09% in test [2] and -4.29% in [3]. Further, the log fold change Tl+ flux in test [7] was -0.039; in [8], 0.0814; in [9] it was 0.0141; in [10], 0.0525; in test [11], -0.00699; in [12], 0.034. The log fold change Tl+ flux in test [13] is 0.000161; in test [14], 0.0302; in [15], 0.00421; in test [16], 0.0157.
As for `Clc1ccc(COC(Cn2ccnc2)c2ccc(Cl)cc2Cl)c(Cl)c1` (stereo not given), the results for the fluorescence ratio in test [1] and in test [4] were 0.96 and 0.93, respectively. The inhibition was 6.82% in test [2] and 4.86% in test [3]. Further, the mean signal in [6] was 182. The log fold change Tl+ flux was -0.0473 in test [7]; -0.101 in test [8]; -0.0262 in [9]; -0.445 (active) in [10]; 0.0222 in test [11]; -0.0411 in test [12]. For the same compound, the log fold change Tl+ flux was 0.0424 in [13], -0.0245 in test [14], 0.0768 in test [15] and 0.0237 in test [16].
On to `COc1ccc2[nH]cc(CCN)c2c1`, for which the period change in test [17] is -0.125 h. Moreover, the inhibition in test [18] was -2%; in test [2], -1.09%; in test [3] it was 3.54%. In test [19], the fluorescence ratio (interference) is 1. Moreover, the fluorescence ratio in [1] is 0.98; in test [4], 0.97. The z-score in test [5] is 0.413. In test [6], the mean signal was 258. Besides, the outcome in [20] was inactive. Also, the log fold change Tl+ flux in test [7] is 0.0218; in test [8], 0.0119; in test [9], -0.052; in [10] it was -0.0167; in test [11], -0.0293; in test [12], -0.061. Further, the log fold change Tl+ flux in test [13] was -0.0101; in test [14], -0.00391; in test [15], 0.0135; in test [16], 0.00615.
With `CC(C)CC(N(C)C)C1(c2ccc(Cl)cc2)CCC1` (stereo not given), the fluorescence ratio is 1.01 and 0.96 in test [1]; 1.01 and 0.95 in test [4]. In addition, the inhibition in [2] is -0.22% and -8.08%; in [3] it was -1.97% and 1.97%. For the same compound, in test [5], the outcome was inactive. Besides, in [5], the z-score is -0.0182. For the same compound, the mean signal in test [6] was 232.
In the case of `CC[C@@]1(O)C(=O)OCc2c1cc1n(c2=O)Cc2cc3ccccc3nc2-1`, the period change in test [17] was -0.48 h. Moreover, in test [18], the inhibition is 0%. Besides, the fluorescence ratio (interference) in test [19] was 1. For the same compound, the call in [20] was inactive.
Taken in the same sequence, the figures for `CC[C@@H](CO)NC(=O)[C@@H]1C=C2c3cccc4[nH]cc(c34)C[C@H]2N(C)C1` were 0.19 h, -5%, 1 and “inactive”.

The values are drawn from PubChem BioAssay.
